Experimental findings from PubChem BioAssay (EPA / NIEHS) are described below.

Read-out in test [1]: Tumor necrosis factor receptor 1 (TNFRSF1A), TNFRSF1A (gene 7132)
In words: LTEA_HepaRG_TNFRSF1A: Life Technologies and Expression Analysis (LTEA) Assay for Tumor necrosis factor receptor 1 (TNFRSF1A) using HepaRG (AID 2283535). The settings on record: mRNA level, 48 h; actives raise or lower the signal. The essentials: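 Differentiated HepaRG cells in serum-free induction medium, exposed 48 h in duplicate to 8 half-log concentrations up to 100 uM in 0.5% DMSO. TNFRSF1A mRNA by Fluidigm TaqMan qRT-PCR, normalized to ACTB, GAPDH, POLR2A; bidirectional fit.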

Read-out in test [2]: Thyroid Hormone Responsive (THRSP), THRSP (gene 7069)
In words: LTEA_HepaRG_THRSP: Life Technologies and Expression Analysis (LTEA) Assay for Thyroid Hormone Responsive (THRSP) using HepaRG (AID 2283536). The settings on record: mRNA level, 48 h; actives raise or lower the signal. The essentials:
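Differentiated HepaRG cells treated 48 h in serum-free induction medium with 8 half-log concentrations up to 100 uM (0.5% DMSO), duplicates. THRSP mRNA by TaqMan qRT-PCR normalised to ACTB, GAPDH, POLR2A; bidirectional fit versus DMSO.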

Read-out in test [3]: Cellular tumor antigen p53 (Homo sapiens) (UniProt P04637)
In words: LTEA_HepaRG_TP53: Life Technologies and Expression Analysis (LTEA) Assay for Tumor Protein P53 (TP53) using HepaRG (AID 2283537). The settings on record: mRNA level, 48 h; actives raise or lower the signal. The essentials: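 Read-out is TP53 transcript level by microfluidic qRT-PCR, normalised to three housekeeping genes and fitted bidirectionally against DMSO. Human HepaRG cells received compounds for 48 h, highest concentration 100 uM.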

Read-out in test [4]: UDP glucuronosyltransferase (UGT1A1), UGT1A1 (gene 54658)
The test can be described thus: LTEA_HepaRG_UGT1A1: Life Technologies and Expression Analysis (LTEA) Assay for UDP glucuronosyltransferase (UGT1A1) using HepaRG (AID 2283538). The conditions noted are these: mRNA level, 48 h; actives raise or lower the signal. In outline:
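Human liver HepaRG cultures receive test chemical for 48 h, up to 100 uM in 0.5% DMSO, with phenobarbital induction controls. UGT1A1 mRNA is measured by qRT-PCR and normalized to ACTB, GAPDH and POLR2A.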

Read-out in test [5]: X-box binding protein 1 (XBP1), XBP1 (gene 7494)
In words: LTEA_HepaRG_XBP1: Life Technologies and Expression Analysis (LTEA) Assay for X-box binding protein 1 (XBP1) using HepaRG (AID 2283540). The settings on record: mRNA level, 48 h; actives raise or lower the signal. The essentials: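 Differentiated human HepaRG cells in serum-free induction medium exposed 48 h in duplicate to eight half-log concentrations up to 100 uM in 0.5% DMSO. XBP1 mRNA measured by Fluidigm TaqMan qRT-PCR, normalized to ACTB, GAPDH, POLR2A; bidirectional fitting against DMSO.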

Test [6] can be described thus: LTEA_HepaRG_LDH_cytotoxicity: Cytotoxicity Assessment in the Life Technologies and Expression Analysis (LTEA) Assay (AID 2283563; active = hit-call score of the fitted dose curve at least 0.9, where 1 is the maximum;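 as to AC50: LDH activity released into spent culture medium as a marker of cell death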). The essentials: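 Differentiated HepaRG cells in serum-free induction medium, exposed 48 h in duplicate to 8 half-log concentrations up to 100 uM in 0.5% DMSO. Cytotoxicity from LDH measured in spent medium, fit relative to DMSO.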
The nature of test [7]: ATG_XTT_Cytotoxicity: Cytotoxicity Assessment in the Attagene TRANS-FACTORIAL HepG2 Assay (AID 2283584; active = hit-call score of the fitted dose curve at least 0.9, where 1 is the maximum). In outline: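 HepG2 cells transiently transfected with GAL4-UAS multiple reporter units, dosed 24 h; cytotoxicity read by XTT as loss of signal versus DMSO baseline.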
Test [8] in a line: TOX21_p53_BLA_p2_viability: Viability Assessment in the Tox21 HCT-116 p53 Agonism Beta-lactamase Assay, Phase 2 (AID 2283591; active = hit-call score of the fitted dose curve at least 0.9, where 1 is the maximum;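 also: compound exposure lasted 16 h at 37 °C; actives lower the ATP signal meaning cytotoxicity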). In outline: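 HCT116 p53-bla cells, 4000/well, dosed after 5 h plating (217-fold dilution of DMSO stocks) and incubated 16 h at 37C. Viability taken as cellular ATP by CellTiter-Glo luminescence after 30 min RT; signal loss marks cytotoxicity.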
For test [9], the target named is Cellular tumor antigen p53 (Homo sapiens) (UniProt P04637). The test can be described thus: TOX21_p53_BLA_p2_ratio: Tox21 HCT-116 p53 Agonism Beta-lactamase Assay, Ratio, Phase 2 (AID 2283592; active = hit-call score of the fitted dose curve at least 0.9, where 1 is the maximum). In outline: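 HCT-116 cells with p53-responsive beta-lactamase reporter, 4000 cells/well, preincubated 5 h, then compound in DMSO (217-fold dilution) for 16 h at 37C. CCF4-AM substrate 2 h at room temperature; 460/530 nm emission ratio fitted upward versus DMSO.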

Read-out in test [10]: UDP glucuronosyltransferase (UGT1A6), UGT1A6 (gene 54578)
The test can be described thus: LTEA_HepaRG_UGT1A6: Life Technologies and Expression Analysis (LTEA) Assay for UDP glucuronosyltransferase (UGT1A6) using HepaRG (AID 2283539). The conditions noted are these: mRNA level, 48 h; actives raise or lower the signal. The essentials: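 Differentiated HepaRG cells, ~100,000/well, were exposed for 48 h in serum-free induction medium with 0.5% DMSO to 8-point half-log series topping at 100 uM, in duplicate. mRNA measured by Fluidigm TaqMan qRT-PCR, normalized to ACTB, GAPDH and POLR2A.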

Where “and” joins values, the source holds several entries; their conditions need not be identical. Identical values can stand only once. Records with an inconclusive call do not appear. Calls of active or inactive are those of the source. The calls were made as follows, unless noted: active = hit-call score of the fitted dose curve at least 0.9, where 1 is the maximum; inactive = score below 0.9.

The AC50 is the midpoint of the concentration-response curve, whichever way the signal moves.

Sequence of Cellular tumor antigen p53 (Homo sapiens) (P04637 whole entry, looked up): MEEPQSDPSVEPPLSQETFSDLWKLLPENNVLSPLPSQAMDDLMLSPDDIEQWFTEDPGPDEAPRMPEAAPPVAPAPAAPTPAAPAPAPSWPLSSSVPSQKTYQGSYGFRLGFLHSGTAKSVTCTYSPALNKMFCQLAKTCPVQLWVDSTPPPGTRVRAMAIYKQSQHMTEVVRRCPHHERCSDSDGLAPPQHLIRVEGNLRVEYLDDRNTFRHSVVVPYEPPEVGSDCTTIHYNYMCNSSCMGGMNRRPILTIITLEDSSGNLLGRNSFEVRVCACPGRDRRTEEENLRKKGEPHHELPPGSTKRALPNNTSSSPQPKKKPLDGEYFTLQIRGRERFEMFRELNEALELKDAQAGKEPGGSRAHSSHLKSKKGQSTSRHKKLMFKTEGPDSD

With `C=CC1(C)OC(=O)N(c2cc(Cl)cc(Cl)c2)C1=O` (stereo not drawn), the molecule was called inactive in test [1], in [2], in test [3], in test [5], in test [6] and in [7]. Besides, the molecule was called inactive in test [8] and in test [9]. For the same molecule, in test [4], the AC50 was 22.7 µM (active).
With `C#CCOS(=O)OC1CCCCC1Oc1ccc(C(C)(C)C)cc1` (stereo not drawn), the AC50 in test [1] was 26.1 µM (active); in test [3], 58.4 µM (active); in [4] it was 27.5 µM (active); in test [6], 29.3 µM (active); in test [9], 2.65 µM (active) and 1.54 µM (active). Further, the molecule was classed as inactive in test [2], in test [5], in test [7] and in test [8].
As to `CCCCNC(=O)n1c(NC(=O)OC)nc2ccccc21`, the outcome in test [1], in test [2], in test [3], in test [10], in test [5] and in [6] was inactive. The outcome in [8] was inactive. Further, the AC50 in test [4] is 18.6 µM (active); in test [9], 11 µM (active) and 9.55 µM (active).
For the molecule `CCCC1COC(Cn2cncn2)(c2ccc(Cl)cc2Cl)O1` (stereo not drawn), the molecule was called inactive in test [1], in [5], in [7], in [8] and in test [9]. Also, the AC50 in test [2] was 7.44 µM (active); in [3] it was 34.3 µM (active); in test [4], 35.8 µM (active); in test [6] it was 32 µM (active).
Consider `Cc1cc(Cl)ccc1OCC(=O)O`, for which the result in test [1], in test [2], in [3], in test [4], in [5] and in [6] was inactive. Also, the call in test [7], in test [8] and in test [9] was inactive.
Take `CC(C)Oc1cc(-n2nc(C(C)(C)C)oc2=O)c(Cl)cc1Cl`: the molecule was classed as inactive in [1], in test [5], in [7], in test [8] and in test [9]. Moreover, the AC50 was 11.8 µM (active) in test [2], 86.3 µM (active) in [3], 1.41 µM (active) in test [4] and 84.6 µM (active) in test [6].
Turning to `CCCCC(CC)COC(=O)c1ccccc1C(=O)OCC(CC)CCCC` (stereo not drawn), the outcome in [1], in [2], in test [3], in test [5], in [6] and in test [7] was inactive. The call in [8] and in test [9] was inactive. In addition, the AC50 in test [4] is 9.29 µM (active).
Regarding `Cc1c(F)c(F)c(COC(=O)C2C(/C=C(\Cl)C(F)(F)F)C2(C)C)c(F)c1F` (stereo not drawn), the molecule was called inactive in [1], in test [2], in test [3], in test [4], in test [10] and in [5]. Further, the outcome in [6], in [8] and in test [9] was inactive.
Consider `COc1cnc(OC)n2nc(NS(=O)(=O)c3c(OCC(F)F)cccc3C(F)(F)F)nc12`, for which the call in test [1], in test [3], in test [5], in test [6], in test [7] and in test [8] was inactive. The result in test [9] was inactive. Besides, the figures for the AC50 in test [2] and in test [4] were 50 µM (active) and 19 µM (active), respectively.
Regarding `CCCCOC(=O)c1ccccc1C(=O)OCCCC`, the result in test [1], in test [2], in test [3], in [4], in [10] and in test [5] was inactive. Besides, the call in [6], in test [7] and in test [9] was inactive.
Turning to `COc1nc(NC(C)C)nc(NC(C)C)n1`, the call in [1], in [2], in test [3], in test [10], in test [5] and in test [6] was inactive. Further, the result in test [7] and in test [9] was inactive. Also, the AC50 in [4] is 11.4 µM (active).
On to `CCOC(=O)CC(SP(=S)(OC)OC)C(=O)OCC` (stereo not drawn), for which the result in test [1], in [2], in [3], in test [4], in test [10] and in test [5] was inactive. For the same molecule, the molecule was classed as inactive in test [6], in test [8] and in test [9].
